Only some compounds are listed: those with a hit (about 19% of all), similar ones and a draw of the others.
IL1B secr inh: inhibitors of inflammasome signaling (IL-1 beta secretion); THP-1 LPS/ATP IL-1B secretion, AlphaLISA, 16 h; hits give low values; activity change, % at 57.5 µM; 360,000 compounds, 4.7% hits; in the data active = activity change below about -50%; inconclusive = mostly about -30% to -49%
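THP-1 cells pretreated 1 hr with compounds (up to 57.5 uM final), then stimulated with LPS (250 ng/mL final) plus ATP (1.25 mM final); secreted IL-1B measured by AlphaLISA after 16 hr, decreased signal indicating inhibition.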
HT1080-NT tox: kills 2HG-producing HT-1080-NT fibrosarcoma cells; HT-1080-NT fibrosarcoma viability, CellTiter-Glo ATP luminescence, 48 h; Potency, µM (top dose mostly 46.1 µM), for inactives: at the top dose activity, negative = less viability, actives largely listed as cytotoxic; 360,000 compounds, 1.6% hits; AID 686970;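 also: NT is the 2HG producing partner of a matched IDH1 knockdown line; potency is read from the fitted curve at half-maximal effect; 0% = DMSO-treated cells and -100% = media-only wells without cells; nearly all actives have a fitted effect of over 55% in size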
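Viability by CellTiter-Glo luminescence after 48 h compound exposure at 37C of HT-1080-NT cells (750/well, RPMI, 5% FBS). % activity scaled between DMSO wells and medium-only wells, then curve-fitted and categorized by curve class.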
HT1080 IDH1KD tx: HT-1080 IDH1 knockdown cell toxicity (counter line). HT-1080 IDH1 knockdown viability, ATP luminescence, 48 h. Potency, µM (series often up to 46.1 µM), for inactives: at the highest dose activity, negative = toxicity, hits mostly cytotoxic. 360,000 compounds, 2% hits. AID 686971;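 also: potency is read from the fitted curve at half-maximal effect; 0% = DMSO wells and -100% = cell-free medium wells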
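Knockdown cells (IDH1KD HT-1080) received compounds 2 h after plating at 750 cells/well and were kept 48 h at 37 °C in 5% FBS RPMI. A CellTiter-Glo luminescence read gave % activity for curve fitting.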
TDP1 cell noCPT: qHTS for Inhibitors of human tyrosyl-DNA phosphodiesterase 1 (TDP1): qHTS in cells in absence of CPT. DT40 Tdp1-/- hTDP1 cells, no CPT, ATP luminescence, 48 h. Potency, µM (series often up to 46.2 µM), for inactives: at the highest dose activity change, negative = growth inhibition, most hits filed as inhibitors. 420,000 compounds, 15% hits; also: potency is read from the fitted curve at half-maximal effect; nearly all actives have a fitted effect of over 55% in size
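A cellular qHTS used chicken DT40 cells lacking endogenous Tdp1 but carrying stably transfected human TDP1. Compounds were applied without camptothecin, and cell growth kinetics were judged by ATP-dependent luminescence after ≥48 hr.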
DT40 TDP1 CPT: DT40-hTDP1 cell growth loss with CPT; chicken DT40 Tdp1-/-;hTDP1 cells + 20 nM CPT, ATP luminescence, 48 h; Potency, µM (series often up to 46.2 µM), for the others: at the highest dose activity change, negative = growth inhibition, hits mostly inhibitors; 420,000 compounds, 12% hits; AID 686979; also: potency is read from the fitted curve at half-maximal effect; nearly all actives have a fitted effect of over 55% in size
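Chicken DT40 Tdp1-/- cells complemented with human TDP1, 400 cells/well, exposed to compounds plus 20 nM camptothecin for at least 48 h at 37 C; viability read as ATP content by CellTiter-Glo luminescence.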
Starred values were filed as active, the others as inactive; ? = inconclusive; nt = no result shown; ! = a repeat was not active; [ ] = remark or other dose. Unless noted, calls follow the shape of the dose curve; as a rule, active = well fitted curve in the direction sought with a large enough effect; inconclusive = small, poorly fitted or top-dose-only effect, or another doubt; inactive = no such curve, though single readings can be large; an effect the other way counts as inactive or inconclusive. Unless noted, % is scaled to controls: 0 for no effect and ±100 for the full control effect.

SMILES	IL1B secr inh	HT1080-NT tox	HT1080 IDH1KD tx	TDP1 cell noCPT	DT40 TDP1 CPT
O=C(NCc1ccco1)C(c1ccccc1)N(C(=O)Cc1cccs1)c1ccccc1F (configuration not stated)	?	14%	2%	26µM*	?
CN(C)C(CNC(=O)c1cc(S(=O)(=O)N2CCOCC2)ccc1Cl)c1cccs1 (configuration not stated)	29	5%	2%	21µM*	?
CCCOc1cccc(C2C(C(=O)c3ccc(C)o3)=C(O)C(=O)N2c2nc(C)c(C(C)=O)s2)c1 (configuration not stated)	20	4%	-1%	23µM*	?
Cc1cc(NC(=O)c2ccc3c(c2)C(=O)N(C2CCCCC2)C3=O)no1	12	15%	22%	15µM*	?
CC(C)C(=O)Nc1cccc(C(=O)Nc2cc([N+](=O)[O-])ccc2F)c1	-8	-2%	14%	?	?
CCOc1ccc(/C=N/NC(=O)COc2ccccc2-c2ccccc2)cc1	-4	?	?	?	18µM*
CC(C)CCn1c(SCC(=O)N2CC(=O)Nc3ccccc32)nc2scc(-c3cccs3)c2c1=O	2	3%	3%	?	-4%
Cc1ccc(-n2nc3c(=O)n(C(C)C(=O)NCCCc4ccccc4)nc(C)c3c2C)cc1 (configuration not stated)	-9	-3%	-20%	9.2µM*	16µM*
CC1=NOC(=O)/C1=C\c1ccc(-c2ccc(Br)cc2)o1	-99*	?	?	12µM*	13µM*
CCC(C)(C)NC(=O)C(c1cccc(OC)c1OC)N(CCC(C)C)C(=O)CCC(=O)Nc1cc(C)on1 (configuration not stated)	2	-11%	-18%	?	?
CCOc1ccc(-c2cc(C(=O)NCCOC)[nH]n2)c(C)c1	18	21%	7%	-15%	-18%
CCCCCn1c(=O)c(C(=O)c2ccccc2)nc2ccccc21	-8	1%	3%	23µM*	?
CC(=O)N1CC(C)Sc2ccc(S(=O)(=O)NCCc3ccc(C)cc3)cc21 (configuration not stated)	-9	6%	-13%	7.3µM*	18µM*
O=C1CC2(CCCC2)C(=O)N1CN1CCN(S(=O)(=O)c2cc(F)ccc2F)CC1	6	14%	0%	-9%	-15%
O=C(Cn1sc2ccccc2c1=O)Nc1ccc(Cl)cc1	-105*	?	-21%	2.6µM*	5.2µM*
Cc1ccccc1C1(CC(=O)N2CCC[C@H]2C(N)=O)CC(=O)N(C2CCCC2)C1=O (some centres not stated)	nt	nt	nt	-3%	20%[9.04 µM]
CCC1=Nc2cc(C(=O)N3CCC(C)CC3)ccc2Sc2ccc(C)cc21	nt	nt	nt	16µM*	16µM*
O=C(N/N=C/c1c[nH]c2ccccc12)c1sc2ccccc2c1Cl	-28	-12%	?	?	-3%
Cc1ccc(S(=O)(=O)N2CCOCC2)cc1C(=O)Nc1cc(Cl)ccc1N1CCOCC1	-12	0%	5%	?	23µM*
CCCC1=NN(C(=O)C(=O)Nc2ccc(Br)cc2)C(O)(C(F)(F)F)C1 (configuration not stated)	21	13µM*	16µM*	4.6µM*	4.1µM*
CCOc1ccc(CNC(=O)c2ccc3c(c2)sc2nc(-c4ccccc4)cn23)cc1	nt	nt	nt	-13%	-17%
COc1cc(=O)n2c(c1C(=O)N(C)Cc1nonc1C)CCN(Cc1cc(F)ccc1F)CC2	nt	nt	nt	-10%	2%[9.04 µM]
CCN(CC)c1ccc(C(=O)NN)cc1	-52*	-19%	2%	-3%	28%
COc1cc(S(=O)(=O)n2nc(C)cc2C)c(OC)cc1Cl	0	0%	24%	-1%	4%
C=CCn1c(SCC(=O)N2CC(=O)Nc3ccccc32)nc2scc(-c3cccs3)c2c1=O	-22	-17%	-6%	18µM*	?
SMILES	IL1B secr inh	HT1080-NT tox	HT1080 IDH1KD tx	TDP1 cell noCPT	DT40 TDP1 CPT
CCOC(=O)C1=C(COC(=O)/C=C/c2ccc(OC)cc2)NC(=O)NC1C (configuration not stated)	-3	-30%	?	21µM*	9.2µM*
COc1ccc(/C=N/NC(=O)c2ccco2)cc1Cn1nc(C)cc1C	19	3%	9%	-21%	-2%
CCS(=O)(=O)c1ccc(-c2csc(-c3ccccc3)n2)c(Cl)c1Cl	-12	-14%	-21%	21µM*	16µM*
O=C1c2ccccc2S(=O)(=O)c2cc(N3CCN(C(=O)c4ccccc4)CC3)ccc21	-67*	3%	1%	21µM*	15µM*
Nc1nnc(SC2CC(=O)N(c3ccccc3)C2=O)s1 (configuration not stated)	-89*	2%	2%	3.3µM*	7.3µM*
N#CC1=C(N)SC(N)=C(C#N)C1c1cccc(O)c1	10	-13%	0%	?	23µM*
CCCc1nc(SCc2ccccn2)c2c(=O)n(C)c(=O)n(C)c2n1	58	0%	-2%	?	?
COc1ccc(CCNC(=O)CCn2c(=O)c3ccccc3n(CC(=O)Nc3ccc(C)cc3C)c2=O)cc1OC	nt	nt	nt	5%	-8%
O=C(NCCc1ccccc1)c1ccc2c(c1)N(Cc1ccc(F)cc1Cl)C(=O)CS2	nt	nt	nt	-25%	-27%
CCCCCCCCNC1=CC(=O)CC(C)(C)C1	13	-16%	-10%	16µM*	?
CC(C)C[C@@H](CNCC(=O)[C@H](CC(C)C)NC(=O)c1[nH]cnc1C(=O)N[C@H](CN)CC(C)C)NC(=O)c1nc[nH]c1C(=O)N[C@@H](CC(=O)O)C(=O)O	-10	-6%	-3%	-23%	-21%
CCOC(=O)C1=C(COc2ccccc2)NC(=O)NC1c1ccc2ccccc2c1 (configuration not stated)	-5	?	-13%	21µM*	18µM*
COc1ccc(-c2cc(C(F)(F)F)nc(S(=O)(=O)CCCC(=O)Nc3cccc(O)c3)n2)cc1OC	-146*	18µM*	12µM*	4.1µM*	3.7µM*
CC1CCN(C(c2cc3cc4c(cc3[nH]c2=O)OCO4)c2nnnn2CC2CCCO2)CC1 (configuration not stated)	8	-18%	-22%	-21%	?
Cc1ccc(C(=O)NC(=S)NNC(=O)c2ccccc2[N+](=O)[O-])cc1	0	-9%	-17%	?	21µM*
CCOCC(=O)N1CCN(c2cccc(Cl)c2)CC1	-5	6%	9%	?	-11%
c1ccc(CCNc2nnnn2-c2ccccc2)cc1	1	-5%	-3%	?	-8%
O=C(CNC1=NCCC1)c1ccc(Cl)cc1	57	-5%	-7%	7%	6%
O=C1NCCOC(=O)[C@H](Cc2ccc(F)cc2)C/C=C\C[C@H]1CC(=O)N(CCO)Cc1ccccc1	6	7%	3%	9.2µM*	8.2µM*
Cc1ccc(NC(=O)c2cc(-c3ccc4c(c3)OCO4)on2)cc1	11	-12%	-7%	?	?
CC1(C)NC(=O)N(CC(O)CN(c2ccccc2)S(=O)(=O)c2ccc([N+](=O)[O-])cc2)C1=O (configuration not stated)	7	5%	-3%	-1%	-8%
Cc1ccc(S(=O)(=O)CCC(=O)OCC(=O)Nc2cc(S(=O)(=O)N3CCOCC3)ccc2C)cc1	2	13%	10%	?	?
CCc1nc2scc(-c3ccccc3)c2c(=O)n1N	-19	0%	8%	-30%	-16%
